In PubChem BioAssay (EPA / NIEHS):
Calls of active or inactive are those of the source. The calls were made as follows: active = hit-call score of the fitted dose curve at least 0.9, where 1 is the maximum; inactive = score below 0.9.

What was measured:
[1] = BSK_hDFCGF_Proliferation: Cell Proliferation Assessment in the BioMAP Diversity Plus: hDFCGF Assay (AID 2283059); conditions: primary human foreskin fibroblasts;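 also: curves fitted for both rise and fall of signal versus DMSO baseline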
In short: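 This proliferation readout used SRB total-protein staining of human foreskin fibroblasts […], normalized to DMSO with bidirectional curve fitting.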

[2] = read-out: Macrophage colony-stimulating factor (MCSF), CSF1 (gene 1435); assay: BSK_hDFCGF_MCSF: BioMAP Diversity Plus: hDFCGF Assay for Macrophage colony-stimulating factor (MCSF) Biomarker Activity (AID 2283060); conditions: primary human foreskin fibroblasts; actives raise or lower the signal
In short: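 fibroblasts (human foreskin, primary), 24 h post-dose; M-CSF by ELISA; bidirectional fit, DMSO = baseline.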

[3] = BSK_hDFCGF_SRB: Viability Assessment in the BioMAP Diversity Plus: hDFCGF Assay (AID 2283061); conditions: primary human foreskin fibroblasts;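 also: cells exposed to compound for 24 h before the read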
In short: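 SRB-based viability read on primary human skin fibroblasts at 24 h: TCA fixation, 0.1% dye, 560 nm. Gain or loss of signal is fitted against the DMSO negative control.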

[4] = read-out: TIMP metallopeptidase inhibitor 1 (TIMP1), TIMP1 (gene 7076); assay: BSK_hDFCGF_TIMP1: BioMAP Diversity Plus: hDFCGF Assay for TIMP metallopeptidase inhibitor 1 (TIMP1) Biomarker Activity (AID 2283062); conditions: primary human foreskin fibroblasts; actives raise or lower the signal
In short: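 Bidirectional curve fitting against DMSO baseline yielded this endpoint, based on ELISA detection of TIMP-1 in primary human foreskin fibroblasts exposed to compound for 24 h.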

[5] = read-out: Monokine induced gamma interferon (MIG), CXCL9 (gene 4283); assay: BSK_hDFCGF_MIG: BioMAP Diversity Plus: hDFCGF Assay for Monokine induced gamma interferon (MIG) Biomarker Activity (AID 2283063); conditions: primary human foreskin fibroblasts; actives raise or lower the signal
In short: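 Endpoint derived by bidirectional fitting relative to DMSO; MIG quantified via ELISA in primary human foreskin fibroblasts harvested 24 h after dosing.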

[6] = read-out: Matrix Metallopeptidase 1 (MMP1), MMP1 (gene 4312); assay: BSK_hDFCGF_MMP1: BioMAP Diversity Plus: hDFCGF Assay for Matrix Metallopeptidase 1 (MMP1) Biomarker Activity (AID 2283064); conditions: primary human foreskin fibroblasts; actives raise or lower the signal
In short: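 Primary human foreskin fibroblasts exposed to chemicals for 24 h; MMP1 measured by ELISA. Cytotoxicity tracked by SRB staining in parallel cultures; bidirectional fit relative to DMSO.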

[7] = read-out: Plasminogen activator inhibitor-1 (PAI1), SERPINE1 (gene 5054); assay: BSK_hDFCGF_PAI1: BioMAP Diversity Plus: hDFCGF Assay for Plasminogen activator inhibitor-1 (PAI1) Biomarker Activity (AID 2283066); conditions: primary human foreskin fibroblasts; actives raise or lower the signal
In short: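 Human foreskin fibroblasts in the hDFCGF system were dosed with compound for 24 h; PAI-1 was quantified by ELISA. Bidirectional curve fitting used DMSO as negative control and baseline.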

[8] = read-out: Intercellular Adhesion Molecule 1 (ICAM1), ICAM1 (gene 3383); assay: BSK_KF3CT_ICAM1: BioMAP Diversity Plus: KF3CT Assay for Intercellular Adhesion Molecule 1 (ICAM1) Biomarker Activity (AID 2283067); conditions: primary human keratinocytes with fibroblasts; actives raise or lower the signal
In short: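 Bidirectional curve fitting against a DMSO baseline was applied to ICAM-1 ELISA signal from primary human skin co-cultures harvested 24 h after treatment, with SRB staining of parallel wells for overt cytotoxicity.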

[9] = read-out: Interferon-gamma inducible Protein 10 (IP10), CXCL10 (gene 3627); assay: BSK_KF3CT_IP10: BioMAP Diversity Plus: KF3CT Assay for Interferon-gamma inducible Protein 10 (IP10) Biomarker Activity (AID 2283068); conditions: primary human keratinocytes with fibroblasts; actives raise or lower the signal
In short: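 Signal is secreted/surface IP-10 by ELISA in a human primary skin co-culture of keratinocytes and foreskin fibroblasts, taken 24 h post-dosing; DMSO served as negative control.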

[10] = BSK_KF3CT_SRB: Viability Assessment in the BioMAP Diversity Plus: KF3CT Assay (AID 2283069); conditions: primary human keratinocytes with fibroblasts;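 also: total protein by sulforhodamine B staining as a cytotoxicity measure; read 24 h after compound addition; fitted for both signal gain and loss against DMSO baseline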
In short: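 Human keratinocyte and foreskin fibroblast co-culture exposed to chemical for 24 h. Total protein measured in parallel cultures by 0.1% sulforhodamine B staining after 10% TCA fixation, read at 560 nm; bidirectional fit relative to DMSO.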

[11] = read-out: Interleukin-1 alpha (IL1a), IL1A (gene 3552); assay: BSK_KF3CT_IL1a: BioMAP Diversity Plus: KF3CT Assay for Interleukin-1 alpha (IL1a) Biomarker Activity (AID 2283070); conditions: primary human keratinocytes with fibroblasts; actives raise or lower the signal
In short: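 Primary human keratinocyte plus foreskin fibroblast co-culture, dosed and measured at 24 h in 96-well plates. IL-1a level quantified by ELISA; bidirectional fit relative to DMSO.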

[12] = read-out: TIMP metallopeptidase inhibitor 2 (TIMP2), TIMP2 (gene 7077); assay: BSK_KF3CT_TIMP2: BioMAP Diversity Plus: KF3CT Assay for TIMP metallopeptidase inhibitor 2 (TIMP2) Biomarker Activity (AID 2283071); conditions: primary human keratinocytes with fibroblasts; actives raise or lower the signal
In short: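 Human primary keratinocyte/foreskin fibroblast co-culture dosed with chemical and sampled at 24 h. TIMP-2 levels quantified by ELISA; bidirectional fitting against DMSO negative control as baseline.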

[13] = read-out: Transforming growth factor beta 1 (TGFb1), TGFB1 (gene 7040); assay: BSK_KF3CT_TGFb1: BioMAP Diversity Plus: KF3CT Assay for Transforming growth factor beta 1 (TGFb1) Biomarker Activity (AID 2283072); conditions: primary human keratinocytes with fibroblasts; actives raise or lower the signal
In short: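 Human keratinocyte plus foreskin fibroblast primary co-culture, dosed with chemical for 24 h. TGF-b1 quantified by ELISA. Activity fitted bidirectionally against DMSO negative control as baseline.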

[14] = read-out: C-C motif chemokine 2 (Homo sapiens) (UniProt P13500); assay: BSK_KF3CT_MCP1: BioMAP Diversity Plus: KF3CT Assay for Monocyte Chemoattractant Protein 1 (MCP1/CCL2) Biomarker Activity (AID 2283073); conditions: primary human keratinocytes with fibroblasts; actives raise or lower the signal
In short: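 Biomarker MCP-1 is measured by ELISA in primary human keratinocytes co-cultured with foreskin fibroblasts, 24 h after chemical treatment; DMSO serves as the negative control and activity baseline.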

[15] = read-out: Matrix Metallopeptidase 9 (MMP9), MMP9 (gene 4318); assay: BSK_KF3CT_MMP9: BioMAP Diversity Plus: KF3CT Assay for Matrix Metallopeptidase 9 (MMP9) Biomarker Activity (AID 2283074); conditions: primary human keratinocytes with fibroblasts; actives raise or lower the signal;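 as to AC50: MMP9 protein level quantified by ELISA in the co-culture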
In short: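 Human keratinocyte and foreskin fibroblast co-culture exposed to chemicals for 24 h; MMP9 biomarker measured by ELISA, bidirectional fitting relative to DMSO; cytotoxicity tracked by SRB total protein staining in parallel cultures.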

[16] = read-out: urokinase plasminogen activator (uPA), PLAU (gene 5328); assay: BSK_KF3CT_uPA: BioMAP Diversity Plus: KF3CT Assay for urokinase plasminogen activator (uPA) Biomarker Activity (AID 2283075); conditions: primary human keratinocytes with fibroblasts; actives raise or lower the signal
In short: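 Primary human keratinocyte/foreskin fibroblast co-culture exposed to chemical; uPA measured by ELISA at 24 h. Bidirectional fit versus DMSO, with parallel SRB total-protein staining for cytotoxicity.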

CD40, CD40 (gene 958) = assay: BSK_LPS_CD40: BioMAP Diversity Plus: LPS Assay for CD40 Biomarker Activity (AID 2283076); conditions: primary human HUVEC with PBMC; actives raise or lower the signal
In short: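 Using a multiplexed primary human co-culture (umbilical vein endothelium plus PBMC), CD40 was read by ELISA 24 h after dosing, with cytotoxicity tracked by sulforhodamine B staining of parallel cultures and activity fitted bidirectionally versus DMSO.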

[17] = read-out: E-selectin (Homo sapiens) (UniProt P16581); assay: BSK_LPS_Eselectin: BioMAP Diversity Plus: LPS Assay for Eselectin Biomarker Activity (AID 2283077); conditions: primary human HUVEC with PBMC; actives raise or lower the signal
In short: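 Dose chemical onto LPS-driven HUVEC/PBMC co-culture; after 24 h, run ELISA for E-selectin; fit up- and down-going responses relative to DMSO control.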

[18] = read-out: Interleukin-8 (IL8), CXCL8 (gene 3576); assay: BSK_LPS_IL8: BioMAP Diversity Plus: LPS Assay for Interleukin-8 (IL8) Biomarker Activity (AID 2283078); conditions: primary human HUVEC with PBMC; actives raise or lower the signal
In short: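 In this LPS system, chemical-treated human umbilical vein endothelium/PBMC co-cultures were harvested at 24 h for IL-8 ELISA.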

[19] = read-out: Vascular cell adhesion molecule 1 (VCAM1), VCAM1 (gene 7412); assay: BSK_hDFCGF_VCAM1: BioMAP Diversity Plus: hDFCGF Assay for Vascular cell adhesion molecule 1 (VCAM1) Biomarker Activity (AID 2283065); conditions: primary human foreskin fibroblasts; actives raise or lower the signal;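 as to AC50: VCAM-1 protein level quantified by ELISA after 24 h chemical exposure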
In short: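 Measured after 24 h chemical treatment of primary human skin fibroblasts, VCAM-1 was detected by ELISA and concentration-response analysed in both directions versus DMSO vehicle.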

Measured: AC50

Sequence of E-selectin (Homo sapiens) (P16581 whole entry, looked up): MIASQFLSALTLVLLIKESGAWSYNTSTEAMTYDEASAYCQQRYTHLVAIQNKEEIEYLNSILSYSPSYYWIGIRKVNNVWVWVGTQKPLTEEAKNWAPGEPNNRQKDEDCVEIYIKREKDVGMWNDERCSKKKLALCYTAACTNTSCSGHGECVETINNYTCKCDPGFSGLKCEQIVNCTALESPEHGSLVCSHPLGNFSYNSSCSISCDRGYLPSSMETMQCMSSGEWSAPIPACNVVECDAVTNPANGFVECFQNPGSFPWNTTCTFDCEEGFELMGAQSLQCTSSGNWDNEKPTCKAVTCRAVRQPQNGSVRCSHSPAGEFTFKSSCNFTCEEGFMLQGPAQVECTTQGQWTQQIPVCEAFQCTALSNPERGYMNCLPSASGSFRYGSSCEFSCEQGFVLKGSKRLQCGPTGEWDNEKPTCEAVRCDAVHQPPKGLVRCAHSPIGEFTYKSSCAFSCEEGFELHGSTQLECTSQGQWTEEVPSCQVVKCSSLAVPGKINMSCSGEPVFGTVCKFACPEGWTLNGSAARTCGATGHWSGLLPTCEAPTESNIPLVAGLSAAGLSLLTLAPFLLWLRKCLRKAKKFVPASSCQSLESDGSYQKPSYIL

ClC1=C(Cl)[C@]2(Cl)[C@@H]3[C@@H](Cl)[C@H]4O[C@H]4[C@@H]3C1(Cl)C2(Cl)Cl
active: [1] 5.9 µM | [3] 5.55 µM
not listed: [19]
inactive: all other assays above

CC(C)C(=O)OCC(C)(C)C(OC(=O)C(C)C)C(C)C (stereo not given)
active: [1] 34.4 µM
not listed: [13] | [16]
inactive: all other assays above

Cc1ccccc1[N+](=O)[O-]
not listed: [13]
inactive: all other assays above

CCC(=O)O[C@H]1CC[C@H]2[C@@H]3CCC4=CC(=O)CC[C@]4(C)[C@H]3CC[C@]12C
inactive: [14]
active: [1] 30.6 µM | [2] 31.3 µM | [3] 36.1 µM | [4] 33.8 µM | [5] 36.9 µM | [6] 35.9 µM | [19] 31.4 µM | [7] 39.1 µM | [8] 37.5 µM | [9] 32.1 µM | [10] 36.3 µM | [11] 32.7 µM | [12] 30.7 µM | [15] 32.4 µM | CD40, CD40 (gene 958) 28 µM | [17] 29.4 µM | [18] 26.5 µM

CCC(C)c1cc([N+](=O)[O-])cc([N+](=O)[O-])c1O (stereo not given)
active: [1] 3.85 µM | [2] 4.2 µM | [3] 7.45 µM | [7] 12 µM | [9] 3.97 µM | [14] 11.6 µM | [15] 12.6 µM | [17] 27 µM | [18] 27.5 µM
not listed: CD40, CD40 (gene 958)
inactive: all other assays above

O=C(NC(=O)c1c(F)cccc1F)Nc1cc(Cl)c(OC(F)(F)C(F)F)c(Cl)c1
not listed: [13] | [16] | [19]
inactive: all other assays above
